NOD2-RIPK2 inh = NOD2-RIPK2 protein interaction inhibition; CHO BLA complementation NOD2-RIPK2, CCF4 ratio; O43353; 360,000 compounds, 0.38% hits; inhibition, % at 4.98 µM; in the data active = inhibition above about 21%;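 note: 0% = vehicle only and 100% = reference blocker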
TLR9-MyD88 inh = blocks human TLR9 binding to MyD88 | Q9NR96+Q99836 | CHO BLA complementation TLR9-MyD88, CCF4 FRET ratio | inhibition, % at 4.98 µM | 340,000 compounds, 0.21% hits | AID 504734;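 active = inhibition above the mean over all tested compounds plus 3 SD, cut at about 21% in these data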;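 note: 0% = DMSO only wells and 100% = clavulanate BLA inhibitor control wells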
TLR4 MyD88 comp = inhibitors of human TLR4-MyD88 binding. O00206+Q99836. HeLa CL3-4 TLR4/MyD88 BLA complementation, FRET ratio. inhibition, % at 8.4 µM. 200,000 compounds, 0.18% hits. AID 861; in the data active = inhibition above about 25%;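 note: 0% = vehicle and 100% = reference inhibitor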
ABHD5-PLIN5 inh = ABHD5-PLIN5 protein interaction inhibition; Q00G26+Q8WTS1; Split G. princeps luciferase complementation, luminescence, 4 h; inhibition, % at 4 µM; 360,000 compounds, 0.78% hits;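 active = inhibition above the mean inhibition across every tested compound plus 3 SD, cut at about 22% in these data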;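 note: 0% = DMSO only wells and the 100% control is not disclosed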
rCAG binder = binds r(CAG) RNA repeats. r(CAG) RNA repeat, TO-PRO-1 dye displacement fluorescence. 370,000 compounds, 1.3% hits. inhibition, % at 3 µM;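 active = inhibition above the plate cutoff, the mean of all test compounds on that plate plus 3 SD, cut at about 35% in these data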;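 note: 0% = DMSO alone and 100% = 100 µM mitoxantrone as full dye displacement; higher means more dye released from RNA so lower well fluorescence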
PRMT1 FP inh = PRMT1 (human) inhibition, primary screen; inhibition, % at 2.79 µM; recombinant PRMT1, activity-based probe fluorescence polarization; Q99873; 370,000 compounds, 1.3% hits;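 active = inhibition above about 21% made by adding two undisclosed values, limit read from the data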
ABHD5-PLIN5 conf = confirmation of human ABHD5-PLIN5 interaction inhibitors. biochemical ABHD5-PLIN5 interaction, luminescence. 2,200 compounds, 67% hits. inhibition, % at 4 µM. shares compounds with ABHD5-PLIN5 inh. AID 651612; in the data active = inhibition above about 23%;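 note: 0% = DMSO vehicle wells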
HNF4 split-luc = counter-screen for ABHD5-PLIN5 inhibitors: HNF4 split-luciferase; shares compounds with ABHD5-PLIN5 inh; HNF4 dimerization, luminescence, biochemical; inhibition, % at 4 µM; 2,200 compounds, 77% hits; AID 651674;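 active = mean inhibition across replicate wells exceeding the computed hit threshold, cut at about 13% in these data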;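 note: light from luciferase halves that rejoin when HNF4 fusion proteins dimerize; 0% = DMSO only wells and the 100% control is not given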
An asterisk follows results filed as active; . = no result given. A selection: hits, their analogues and other compounds. The true share with any hit is near 3.3%.

SMILES | NOD2-RIPK2 inh | TLR9-MyD88 inh | TLR4 MyD88 comp | ABHD5-PLIN5 inh | rCAG binder | PRMT1 FP inh | ABHD5-PLIN5 conf | HNF4 split-luc
COC(=O)C1C=CC(OC2OC(COC(C)=O)C(OC(C)=O)C(OC(C)=O)C2OC(C)=O)n2c(=O)n(-c3ccccc3)c(=O)n21 (configuration not stated) | -14 | 4 | . | 26* | 2 | 4 | 18 | 72*
CCC(C)NCCOCCOc1ccc(Cl)c2ccccc12 (configuration not stated) | 4 | -4 | -2 | 30* | 3 | 1 | 15 | 1
O=C(O)/C=C/c1cn(-c2ccccc2)nc1-c1ccccc1 | 2 | 1 | . | 2 | 18 | 8 | . | .
N#CC1=C(S)N(c2ccccc2)C(c2ccco2)NC1=O (configuration not stated) | 6 | -2 | -8 | 3 | 3 | 1 | . | .
CN(C)CCCN(C(=O)CCS(=O)(=O)c1ccccc1)c1nc2cc3c(cc2s1)OCO3 | 6 | -12 | . | 26* | -1 | 7 | 18 | 49*
Cc1cc(NS(=O)(=O)c2ccc(NC(=O)C(C)Oc3ccc(Cl)cc3)cc2)no1 (configuration not stated) | -7 | 12 | -10 | -2 | 31 | 3 | . | .
O=c1[nH]c(/C=C\c2ccccc2F)nc(O)c1[N+](=O)[O-] | -8 | 2 | . | 33* | 2 | 3 | 55* | 43*
CC1=CC(C)(C)Nc2ccc(OC(=O)CN3C(=O)c4ccccc4C3=O)cc21 | 10 | 1 | 12 | 66* | 5 | -1 | 86* | 79*
O=C(C=Cc1cccs1)c1ccc(Cl)s1 | 1 | 1 | . | 24* | 5 | 1 | 60* | 40*
O=C(O)c1cccc(CN2C(=O)S/C(=C/c3ccccc3[N+](=O)[O-])C2=O)c1 | -1 | -4 | . | 4 | 14 | 7 | . | .
Oc1c(CN2CCOCC2)cc(-c2ccccc2)cc1CN1CCOCC1 | 3 | 13 | -4 | 2 | -11 | -3 | . | .
CCOC(=O)c1cc2c(=O)n3cccc(C)c3nc2n(Cc2ccco2)c1=NC(=O)c1cccnc1 | -3 | 7 | 6 | 24* | 11 | 19 | 46* | 58*
Cc1cccc(-n2cnc3c(c2=O)c2nc4ccccc4nc2n3Cc2ccco2)c1 | -4 | 0 | . | 30* | 6 | 21* | 47* | 70*
CCOc1ccc2nc(Cl)c(/C=C/C(=O)c3ccco3)cc2c1 | -5 | -7 | 8 | 34* | 5 | 0 | 93* | 92*
CC(=O)O[C@@H]1C[C@H]2C(C)(C)C(=O)C=C[C@]2(C)[C@H]2CC[C@@]3(C)[C@H](c4ccoc4)OC(=O)[C@H]4O[C@]43[C@@]21C | 0 | 10 | -9 | 27* | -11 | 1 | 43* | 30*
CC(C)(C)c1ccc(C(=O)N2CCC2(C)C(=O)Nc2cccc(C#N)c2)cc1 (configuration not stated) | 9 | . | . | 1 | 1 | 0 | . | .
O=C(N/N=C/C=C/c1ccccc1[N+](=O)[O-])c1cccs1 | 14 | 0 | 1 | -3 | -1 | -4 | . | .
O=C(NCCS(=O)(=O)NCc1ccccn1)c1ccccc1 | 1 | -4 | . | 0 | 0 | 0 | . | .
COc1ccc(C2COc3cc(O)ccc3C2)c(OC)c1O (configuration not stated) | -21 | 4 | . | 0 | 0 | 4 | . | .
CC[C@@H]1CC=C[C@H]2[C@H]1C(=O)N(Cc1ccccc1)[C@H]2c1ccoc1 | 6 | 0 | . | 24* | . | . | 37* | 35*
COc1ccc(C(=O)NCCNc2nc3ccc(C)cc3cc2C#N)cc1OC | 11 | -7 | . | 86* | -1 | -1 | -1 | 13*
CCCS(=O)(=O)NC(=O)C1(C)CCN(C(=O)c2ccccc2OC(C)=O)C1 (configuration not stated) | -7 | . | . | -3 | 1 | 7 | . | .
COc1ccc(NC(=O)NCC(C)CSc2ccc(C)cc2)c(OC)c1 (configuration not stated) | 2 | 6 | . | -2 | -2 | 0 | . | .
O=C1OC(/C(=C\Nc2ccccc2)[N+](=O)[O-])c2ccccc21 (configuration not stated) | -7 | -4 | . | 42* | 0 | 6 | 7 | 26*
COC(=O)[C@@]12CCCN1[C@H](c1ccc(-c3cccc(Cl)c3)cc1)[C@H]1C(=O)N(C)C(=O)[C@H]12 | 1 | -1 | . | -10 | 4 | -3 | . | .
SMILES | NOD2-RIPK2 inh | TLR9-MyD88 inh | TLR4 MyD88 comp | ABHD5-PLIN5 inh | rCAG binder | PRMT1 FP inh | ABHD5-PLIN5 conf | HNF4 split-luc
CCOC(=O)C1=C(COC(=O)c2cc(S(=O)(=O)N3CCOCC3)ccc2F)NC(=O)NC1C (configuration not stated) | 4 | 0 | . | -2 | -5 | 1 | . | .
Nc1nc(Sc2c([N+](=O)[O-])cc(C(F)(F)F)cc2[N+](=O)[O-])n[nH]1 | 5 | 8 | . | 58* | 6 | 15 | 79* | 98*
Cc1cccc2cc3c(nc12)SC(=NCC1CCCO1)N(Cc1ccco1)C3 (configuration not stated) | 19 | 8 | -9 | 26* | . | . | 43* | 77*
O=c1c2c(-c3ccccc3)csc2nc2c3ccccc3c(NCCN3CCOCC3)nn12 | 3 | -2 | 6 | 23* | 7 | 6 | 11 | 5
Cc1cccn2c(=O)c3cc(C#N)c(=NC(=O)c4ccco4)n(Cc4ccco4)c3nc12 | -3 | -8 | . | 39* | 11 | 12 | 23* | 54*
O=S(=O)(O/N=C1\CCCc2ccccc21)c1ccccc1 | -4 | -4 | -5 | 8 | 0 | 3 | . | .
CC(=O)Nc1ccc2c(c1)Cc1ccc(Cl)cc1-2 | -9 | -3 | . | -2 | 5 | -1 | . | .
O=C1/C(=C/c2ccccc2)CCc2ccc(Cl)nc21 | 6 | 3 | . | 76* | 4 | 3 | 91* | 74*
COc1cc(C(=O)/C=C/c2cccnc2)c([N+](=O)[O-])cc1OC | 16 | 0 | . | 47* | -3 | 4 | 74* | 72*
CC1CC(NS(=O)(=O)c2cccs2)CC(C)(C)C1 (configuration not stated) | -10 | -4 | -15 | -6 | -6 | 1 | . | .
CCOc1cc(CNCCO)cc(Br)c1OCc1ccccc1Cl | -7 | 3 | 3 | 28* | -1 | 3 | 12 | 0
